According to PubChem BioAssay (NCATS):
Results filed as inconclusive are left out. Active and inactive are the calls of the source. The call rests on the fitted dose curve; in most records, active means well fitted cell-killing curve with a large enough effect; inconclusive means small, poorly fitted or top-dose-only effect, or effect the other way; inactive means no such curve, though single readings can be large or run the other way.

experiment: Viability qHTS for spleen associated tyrosine kinase inhibitor (SYKi) drug resistant MV4-11 cells (AID 1963824); conditions: SYKi-resistant MV4-11 viability, CellTiter-Glo, 72 h; series mostly up to 45 µM; further: nearly all actives have a fitted effect of over 35% in size
In short: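 SYK inhibitor-resistant MV4-11 AML cells, 500 per well, added to predispensed compounds and incubated 72 hr at 37 C, 5% CO2. Viability measured by CellTiter-Glo luminescence after 10 min at room temperature.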
Potency means the concentration at half of the fitted maximal effect.

SMILES | Potency | viability, % of control
COCC(=O)NC/C=C/c1ccc2ncnc(Nc3ccc(Oc4ccc(C)nc4)c(C)c3)c2c1 | 9.2 µM (active) | 
CC(=O)NCCc1c[nH]c2ccc(O)cc12 | inactive | 
CC1=C2[C@@H]([C@H](C)CC[C@H]2/C=C(\C)C(=O)O)[C@H](O)C1 | inactive | 
COC(=O)C1=COC(O[C@@H]2O[C@H](CO)[C@@H](O)[C@H](O)[C@H]2O)[C@H]2[C@@H]1[C@H](OC(=O)CCc1ccc(O)cc1)C[C@]2(C)O (stereo partly specified) | inactive | 
CCOc1ccc2nc(SCCN3CCOCC3)[nH]c2c1 | inactive | 
Cc1ccc(-c2c(-c3nn(C)c4ncnc(N5CC[C@H](N6CCCCC6)C5)c34)cnn2C)cc1 | inactive | 
COc1nnc2ccc(N3CCC(c4ccc(OCCN5CCN(C)C(=O)[C@H]5C)cc4)CC3)nn12 | 0.0372 µM (active) | 
Cc1cc(N=Nc2ccc(S(=O)(=O)Nc3ccccn3)cc2)c(N)cc1O | 2.59 µM (active) | 
CC(=O)O[C@H]1C(=O)[C@@]2(C)[C@H]([C@H](OC(=O)c3ccccc3)[C@]3(O)C[C@H](OC(=O)[C@H](O)[C@@H](NC(=O)c4ccccc4)c4ccccc4)C(C)=C1C3(C)C)[C@]1(OC(C)=O)CO[C@@H]1C[C@@H]2O | 0.0044 µM (active) | 
NCCCNc1ccc(Nc2nccc(Nc3cc(C4CC4)[nH]n3)n2)cc1 | 0.164 µM (active) | 
Cc1onc(C(=O)N2CCN(C(c3ccc(Cl)cc3)c3ccc(Cl)cc3)CC2)c1[N+](=O)[O-] | 4.61 µM (active) | 
CC1COC(Nc2ccc3ncnc(Nc4ccc(OCc5nccs5)c(Cl)c4)c3c2)=N1 (stereo unspecified) | 9.2 µM (active) | 
CCOc1ccc(Cc2nccc3cc(OCC)c(OCC)cc23)cc1OCC | 0.15 µM (active) | 
C=C1CC[C@@H]2[C@@](C)(CO[C@@H]3O[C@H](CO)[C@@H](O)[C@H](O)[C@H]3O)[C@H](O)CC[C@@]2(C)[C@@H]1CC/C(C)=C/CO[C@@H]1O[C@H](CO)[C@@H](O)[C@H](O)[C@H]1O | inactive | 
COc1cc2nc(N3CCN(C)CC3)nc(NC3CCN(Cc4ccccc4)CC3)c2cc1OC | 3.26 µM (active) | 
C[C@@H]1O[C@@H](OC2C(O[C@H]3[C@H](O[C@H]4CC[C@@]5(C)C(CC[C@]6(C)C5CC=C5C7CC(C)(C)CC(O)[C@]7(C)CC[C@]56C)C4(C)C)O[C@H](C(=O)O)[C@@H](O)[C@@H]3O)OC(CO)C(O)C2O)[C@H](O)[C@H](O)[C@H]1O (stereo partly specified) |  | 97.3% [at 9.25 µM] (inactive)

SMILES | Potency | viability, % of control
CC(=O)OCC1=C[C@@H]2OC(=O)C3=CO[C@@H](O[C@@H]4O[C@H](CO)[C@@H](O)[C@H](O)[C@H]4O)[C@H]1[C@@H]32 | inactive | 
CS(=O)(=O)c1ccc(-c2cn3ccccc3n2)cc1 | inactive | 
COc1ncc(Nc2ncc([C@@H](C)N3CCN(S(C)(=O)=O)CC3)cc2-c2nc(C)nc(N)n2)cc1F | inactive | 
CC(C)(C[C@@](O)(Cc1cc2ccncc2[nH]1)C(F)(F)F)c1cc(F)ccc1O | 2.31 µM (active) | 
C[C@H]1[C@H](C)CC[C@]2(C(=O)O)CC[C@]3(C)C(=CCC4[C@@]5(C)C[C@@H](O)[C@H](O)C(C)(C)C5CC[C@]43C)[C@H]12 (stereo partly specified) | inactive | 
O=C1CCc2cc(S(=O)(=O)Nc3cccc(Cl)c3)ccc2N1 | 16.4 µM (active) | 
C[C@@H]1CCCN1CCc1cc2cc(-c3ccc(C#N)cc3)ccc2o1 | 20.6 µM (active) | 
C=C(C(=O)O)[C@H]1C[C@]2(C)C(=O)CC[C@]23O[C@H]1C[C@@H]3C | inactive | 
CC(=O)N1c2ccc(-c3ccc(C(=O)O)cc3)cc2C(Nc2ccc(Cl)cc2)CC1C (stereo unspecified) | 0.0461 µM (active) | 
Cc1cc2cc(Oc3ccnc(Nc4cccc(CS(=O)(=O)NCCN(C)C)c4)n3)ccc2[nH]1 | 1.86 µM (active) | 
N#Cc1ccc2c(c1)CCN(CCC1CCC(NC(=O)c3ccnc4ccccc34)CC1)C2 (stereo unspecified) | 10.3 µM (active) | 
Cc1ccc2[nH]c(=O)c(C3=NN(C(=O)CCC(=O)O)C(c4ccc(Br)cc4)C3)c(-c3ccccc3)c2c1 (stereo unspecified) | 23.1 µM (active) | 
COC(=O)C[C@@H]1C(C(=O)O)=CO[C@@H](O[C@@H]2O[C@H](CO)[C@@H](O)[C@H](O)[C@H]2O)/C1=C\COC(=O)/C=C/c1ccc(O)c(OC)c1 | inactive | 
Cc1ccc(NC(=O)C(C)C)cc1C1CCN(Cc2ccc(Oc3ccc(F)c(F)c3)cc2)CC1 | 4.61 µM (active) | 
O=C1OC(/C=C/c2ccccc2)=NC/1=C\c1cccnc1 | inactive | 
